Among all 5,500 compounds or so, about 2,000 (36%) were called active. Another 18% or so got no clear call; they are omitted. Cut-off read from the data, not from the text of the source: active = normalized growth mostly below about 0.91 (no sharp cut-off); inconclusive = no clear call, values can overlap the other calls; inactive = mostly above about 0.92. Some of the results follow.
Experiment: chemical genetic growth profiling, strain panel (AID 1159580);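 note: tested at 20 µM; growth read once vehicle control cultures reached saturation at 30 °C; 1 = growth at the plate median or of vehicle wells; lower values mean less growth of the strain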
Conditions: growth OD

Measured: normalized growth

COc1ccc(C(Cl)=C(c2ccc(OC)cc2)c2ccc(OC)cc2)cc1
inactive: S. cerevisiae deletion strains, locus YKL009W, strain mrt4, active compounds read low 1.02 | S. cerevisiae deletion strains, locus YKL068W, active compounds read low 1.02 | S. cerevisiae deletion strains, locus YKL085W, strain MDH1 (second series), active compounds read low 0.98 | S. cerevisiae deletion strains, locus YKL085W, strain MDH1, active compounds read low 0.98 | S. cerevisiae deletion strains, locus YKL160W, strain elf1, active compounds read low 0.993 | S. cerevisiae deletion strains, locus YKL190W, strain CNB1, active compounds read low 1.01 | S. cerevisiae deletion strains, locus YKR001C, strain vps1, active compounds read low 1.01 | S. cerevisiae deletion strains, locus YKR026C, strain gcn3, active compounds read low 1.01 | S. cerevisiae deletion strains, locus YKR091W, strain srl3, active compounds read low 1.04 | S. cerevisiae deletion strains, locus YLL001W, strain dnm1, active compounds read low 1.01 | S. cerevisiae deletion strains, locus YLL026W, active compounds read low 1 | S. cerevisiae deletion strains, locus YLL041C, strain sdh2, active compounds read low 1.02 | S. cerevisiae deletion strains, locus YLR027C, strain aat2, active compounds read low 1.04 | S. cerevisiae deletion strains, locus YLR039C, strain RIC1, active compounds read low 1.01 | S. cerevisiae deletion strains, locus YLR058C, strain SHM2, active compounds read low 1.02 | S. cerevisiae deletion strains, locus YLR102C, strain apc9, active compounds read low 1.02 | S. cerevisiae deletion strains, locus YLR113W, strain HOG1, active compounds read low 0.97 | S. cerevisiae deletion strains, locus YLR221C, strain rsa3, active compounds read low 0.995 | S. cerevisiae deletion strains, locus YLR258W, strain gsy2, active compounds read low 1.02 | S. cerevisiae deletion strains, locus YLR262C, strain YPT6 (second series), active compounds read low 1.07 | S. cerevisiae deletion strains, locus YLR262C, strain YPT6, active compounds read low 1.02 | S. cerevisiae deletion strains, locus YLR268W, strain sec22, active compounds read low 1.01 | S. cerevisiae deletion strains, locus YLR320W, strain mms22, active compounds read low 1.01 | S. cerevisiae deletion strains, locus YLR330W, strain CHS5, active compounds read low 1.01 | S. cerevisiae deletion strains, locus YLR342W, strain FKS1 (second series), active compounds read low 0.988 | S. cerevisiae deletion strains, locus YLR342W, strain FKS1, active compounds read low 1.01 | S. cerevisiae deletion strains, locus YLR357W, strain rsc2, active compounds read low 1.04 | S. cerevisiae deletion strains, locus YLR370C, strain arc18, active compounds read low 0.972 | S. cerevisiae deletion strains, locus YLR371W, strain rom2, active compounds read low 1.03 | S. cerevisiae deletion strains, locus YLR384C, strain iki3, active compounds read low 1.01 | S. cerevisiae deletion strains, locus YLR418C, strain cdc73, active compounds read low 1.06 | S. cerevisiae deletion strains, locus YML016C, strain PPZ1, active compounds read low 1.02 | S. cerevisiae deletion strains, locus YML032C, strain rad52, active compounds read low 1 | S. cerevisiae deletion strains, locus YML120C, strain ndi1, active compounds read low 0.982 | S. cerevisiae deletion strains, locus YML124C, strain tub3, active compounds read low 1.03 | S. cerevisiae deletion strains, locus YMR058W, strain fet3, active compounds read low 1.05 | S. cerevisiae deletion strains, locus YMR078C, strain ctf18, active compounds read low 1.03 | S. cerevisiae deletion strains, locus YMR125W, strain sto1, active compounds read low 1.01 | S. cerevisiae deletion strains, locus YMR129W, active compounds read low 0.998 | S. cerevisiae deletion strains, locus YMR205C, strain PFK2, active compounds read low 1.03 | S. cerevisiae deletion strains, locus YMR223W, strain ubp8, active compounds read low 1.02 | S. cerevisiae deletion strains, locus YMR231W, strain pep5, active compounds read low 1.02 | S. cerevisiae deletion strains, locus YMR263W, strain SAP30, active compounds read low 1.04 | S. cerevisiae deletion strains, locus YMR307W, strain GAS1, active compounds read low 1 | S. cerevisiae deletion strains, locus YNL067W, strain RPL9B, active compounds read low 1.03 | S. cerevisiae deletion strains, locus YNL071W, strain lat1, active compounds read low 1.03 | S. cerevisiae deletion strains, locus YNL128W, strain TEP1, active compounds read low 1.03 | S. cerevisiae deletion strains, locus YNL183C, strain NPR1, active compounds read low 0.905 | S. cerevisiae deletion strains, locus YNL209W, strain ssb2, active compounds read low 1 | S. cerevisiae deletion strains, locus YNL233W, strain BNI4, active compounds read low 1.02 | S. cerevisiae deletion strains, locus YNL248C, strain rpa49, active compounds read low 0.962 | S. cerevisiae deletion strains, locus YNL250W, strain rad50, active compounds read low 1.05 | S. cerevisiae deletion strains, locus YNL271C, strain bni1, active compounds read low 1.01 | S. cerevisiae deletion strains, locus YNL298W, strain CLA4, active compounds read low 1.01 | S. cerevisiae deletion strains, locus YNL307C, strain MCK1, active compounds read low 1.02 | S. cerevisiae deletion strains, locus YNL322C, strain KRE1 (second series), active compounds read low 1.03 | S. cerevisiae deletion strains, locus YNR049C, strain mso1, active compounds read low 0.977 | S. cerevisiae deletion strains, locus YNR052C, strain pop2, active compounds read low 1.02 | S. cerevisiae deletion strains, locus YOL006C, strain TOP1, active compounds read low 1.12 | S. cerevisiae deletion strains, locus YOL012C, strain htz1 1.9 | S. cerevisiae deletion strains, locus YOL147C, strain pex11, active compounds read low 1.02 | S. cerevisiae deletion strains, locus YOR001W, strain rrp6, active compounds read low 1.04 | S. cerevisiae deletion strains, locus YOR061W, strain CKA2, active compounds read low 1.01 | S. cerevisiae deletion strains, locus YOR069W, strain VPS5, active compounds read low 1.02 | S. cerevisiae deletion strains, locus YOR070C, strain gyp1, active compounds read low 1.02 | S. cerevisiae deletion strains, locus YOR080W, strain dia2, active compounds read low 0.995 | S. cerevisiae deletion strains, locus YOR083W, strain WHI5, active compounds read low 1.02 | S. cerevisiae deletion strains, locus YOR106W, strain vam3, active compounds read low 1.07 | S. cerevisiae deletion strains, locus YOR136W, strain idh2, active compounds read low 1.01 | S. cerevisiae deletion strains, locus YOR144C, strain elg1, active compounds read low 1.01 | S. cerevisiae deletion strains, locus YOR184W, strain ser1, active compounds read low 1 | S. cerevisiae deletion strains, locus YOR231W, strain MKK1, active compounds read low 0.981 | S. cerevisiae deletion strains, locus YOR265W, strain rbl2, active compounds read low 0.996 | S. cerevisiae deletion strains, locus YOR270C, strain vph1, active compounds read low 1.09 | S. cerevisiae deletion strains, locus YOR290C, strain snf2, active compounds read low 1 | S. cerevisiae deletion strains, locus YOR316C, strain cot1, active compounds read low 1.02 | S. cerevisiae deletion strains, locus YPL051W, strain arl3, active compounds read low 0.99 | S. cerevisiae deletion strains, locus YPL055C, strain LGE1, active compounds read low 1.01 | S. cerevisiae deletion strains, locus YPL078C, strain atp4, active compounds read low 1.04 | S. cerevisiae deletion strains, locus YPL106C, strain sse1, active compounds read low 1.01 | S. cerevisiae deletion strains, locus YPL240C, strain hsp82, active compounds read low 0.989 | S. cerevisiae deletion strains, locus YPL241C, strain CIN2, active compounds read low 1.01 | S. cerevisiae deletion strains, locus YPL256C, strain CLN2, active compounds read low 0.964 | S. cerevisiae deletion strains, locus YPR119W, strain clb2, active compounds read low 1.02 | S. cerevisiae deletion strains, locus YPR141C, strain kar3, active compounds read low 1.02 | S. cerevisiae deletion strains, locus YPR163C, strain tif3, active compounds read low 1.03 | S. cerevisiae deletion strains, locus YPR167C, strain met16, active compounds read low 1.02 | S. cerevisiae deletion strains, strain wtn01, active compounds read low 1.02 | S. cerevisiae strains, strain wild type, active compounds read low 1.02

— PubChem BioAssay AID1159580 (chemical genetic matrix, 2015)
